Data on 21 molecules can be found in paper PMC8136818, “Evolving origin-of-transfer sequences on staphylococcal conjugative and mobilizable plasmids—who’s mimicking whom?”.

Changes are numbered by the printed parent chain.

The chains are these.
T1: SmpO49 (Staphylococcus aureus plasmid pWBG749, UniProt UPI0001BEA96A 1-84)
T1 sequence: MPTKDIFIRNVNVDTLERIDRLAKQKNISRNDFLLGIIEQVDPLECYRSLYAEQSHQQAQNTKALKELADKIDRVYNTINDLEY

T2: SmpO45 (Staphylococcus aureus plasmid pWBG745, UniProt UPI0001BEA8D3 1-84)
T2 sequence: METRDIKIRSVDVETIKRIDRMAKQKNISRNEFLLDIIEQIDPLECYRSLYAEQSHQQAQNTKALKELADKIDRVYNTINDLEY

T3: SmpOUNa (plasmid pC02)
T3 chain: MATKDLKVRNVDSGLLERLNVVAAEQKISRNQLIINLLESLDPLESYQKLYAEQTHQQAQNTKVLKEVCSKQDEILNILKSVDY

T4: SmpO408 (Staphylococcus aureus M0408)
T4 chain: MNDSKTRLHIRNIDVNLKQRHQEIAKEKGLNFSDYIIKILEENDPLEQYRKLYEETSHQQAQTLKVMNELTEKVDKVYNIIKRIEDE

T5: SmpOSep (Staphylococcus epidermidis VCU120)
T5 chain: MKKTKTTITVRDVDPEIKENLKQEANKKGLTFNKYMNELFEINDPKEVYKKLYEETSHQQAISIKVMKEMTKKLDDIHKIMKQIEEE

T6: SmpO49-F7K (Staphylococcus aureus plasmid pWBG749, UniProt UPI0001BEA96A 1-84, F7K)
T6 sequence: T1 sequence with F7K

B1: ossA49-12 (dsDNA)
DNA 1: TTTATGATATCTCTAT
DNA 2: ATAGAGATATCATAAA
B2: ossB45 (dsDNA)
DNA 1: AATATGGGGTCATATT
DNA 2: AATATGACCCCATATT
B3: ossAUNa (dsDNA)
DNA 1: GTGACCCCCATAAGAT
DNA 2: ATCTTATGGGGGTCAC
B4: OT49.3 (dsDNA)
DNA 1: GACACTAGGTGTTTTTATGATATCACTATG
DNA 2: CATAGTGATATCATAAAAACACCTAGTGTC
B5: ossA45-4 (dsDNA)
DNA 1: ATTCTGGGGTCACTTT
DNA 2: AAAGTGACCCCAGAAT
B6: OTUNa For/Rev_15 (dsDNA)
DNA 1: TGGCTTCGCCAGATTACCCATTATAAAATG
DNA 2: CATTTTATAATGGGTAATCTGGCGAAGCCA
B7: OT45.5 (dsDNA)
DNA 1: GGTCACTTTAAATTCTTTAAAACCCTTGAA
DNA 2: TTCAAGGGTTTTAAAGAATTTAAAGTGACC
B8: ossA49-15 (dsDNA)
DNA 1: TTTATGATATCACTTT
DNA 2: AAAGTGATATCATAAA
B9: ossA45-2 (dsDNA)
DNA 1: AATGTGGGGTCACTTT
DNA 2: AAAGTGACCCCACATT
B10: ossA49 (dsDNA)
DNA 1: TTTATGATATCACTAT
DNA 2: ATAGTGATATCATAAA
B11: ossA49-2 (dsDNA)
DNA 1: TATATGATATCACTAT
DNA 2: ATAGTGATATCATATA
B12: ossA45-16 (dsDNA)
DNA 1: ATTGTGGGGTCACTTA
DNA 2: TAAGTGACCCCACAAT
B13: OT45.9 (dsDNA)
DNA 1: TTGCCAGCCACCCCATAAAATATGGGGTCA
DNA 2: TGACCCCATATTTTATGGGGTGGCTGGCAA
B14: OT45.4 (dsDNA)
DNA 1: TTTATTGTGGGGTCACTTTAAATTCTTTAA
DNA 2: TTAAAGAATTTAAAGTGACCCCACAATAAA
B15: ossA45-15 (dsDNA)
DNA 1: ATTGTGGGGTCACTAT
DNA 2: ATAGTGACCCCACAAT
B16: ossA45-10 (dsDNA)
DNA 1: ATTGTGGGGACACTTT
DNA 2: AAAGTGTCCCCACAAT
B17: OT49.4 (dsDNA)
DNA 1: GTTTTTATGATATCACTATGAAATGTCCTA
DNA 2: TAGGACATTTCATAGTGATATCATAAAAAC
B18: ossA45-12 (dsDNA)
DNA 1: ATTGTGGGGTCTCTTT
DNA 2: AAAGAGACCCCACAAT
B19: ossA49-5 (dsDNA)
DNA 1: TTTAAGATATCACTAT
DNA 2: ATAGTGATATCTTAAA
B20: OT49.10 (dsDNA)
DNA 1: CTATCATTGTCCGATGATAGCAAATTCCCC
DNA 2: GGGGAATTTGCTATCATCGGACAATGATAG
B21: ossA49-16 (dsDNA)
DNA 1: TTTATGATATCACTAA
DNA 2: TTAGTGATATCATAAA

One test concerns the target T1, SmpO49. In words: SPR (ReDCaT); 150 mM NaCl; 10 mM HEPES, 3 mM EDTA, 0.05% Tween 20, NaCl 150 mM (SmpO49 screens), 300 mM (SmpO45, SmpO408, SmpOUNa screens) or 250 mM (Table S4); pH and temperature not stated; protein 1 uM; high values mean tight binding. Conditions: protein: recombinant; tags: His6-TEV, cleaved; chain copies: 4. Summed up: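 Tag-cleaved protein, expressed in E. coli BL21(DE3)pLysS and purified by nickel-affinity and size-exclusion chromatography, was screened on a Biacore T200 SA chip by reusable DNA capture. OriT oligonucleotides were captured at 1 μM on Fc2, with a control linker on Fc1. Protein at 1 μM was injected at 30 μl/min (60 s contact, 60 s dissociation) in 10 mM HEPES, 150 mM NaCl, 3 mM EDTA, 0.05% Tween 20. DNA binding is reported as %Rmax.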
As for B1, the binding signal stood at 5.13 ± 0.452 %Rmax.
On the same count and under the same terms, as for B4, the figure is 18.8 ± 0.402 %Rmax.
The same measure, in the same setting: as for B8, the figure is 26.8 ± 1.07 %Rmax; as for B10, 26 ± 1.13 %Rmax; as for B11, 26.3 ± 1.74 %Rmax.
The same measure, in the same setting: as for B17, the figure is 17 ± 0.325 %Rmax; as for B19, 6.94 ± 0.948 %Rmax.
With B20, the binding signal was determined as 0.584 ± 0.045 %Rmax.
Still for that read-out and setting: as for B21, the figure is 24.8 ± 1.07 %Rmax.

For the next test, the target named is T2, SmpO45. Put plainly: SPR (ReDCaT); 250 mM NaCl; 10 mM HEPES, 3 mM EDTA, 0.05% Tween 20, NaCl 150 mM (SmpO49 screens), 300 mM (SmpO45, SmpO408, SmpOUNa screens) or 250 mM (Table S4); pH and temperature not stated; protein 1 uM; high values mean tight binding. The settings on record: protein: recombinant; tags: His6-TEV, cleaved; chain copies: 4.
As for B2, the binding signal was determined as 21.6 %Rmax.
The same measure, in the same setting: as for B3, the figure is 1.6 %Rmax.

A further test has as its target T3, SmpOUNa. The description is as above. Conditions: protein: recombinant; tags: His6-TEV, cleaved; chain copies: 4.
As to B2, the binding signal amounted to 1.4 %Rmax.
Take B3: the binding signal was determined as 12.4 %Rmax.

The next test addresses T4, SmpO408. Described as above. The settings on record: protein: recombinant; tags: His6-TEV, cleaved; chain copies: 4.
For B2, the binding signal was 0.9 %Rmax.
As to B3, the binding signal was 2.9 %Rmax.

In a further test the target is T5, SmpOSep. The test is described as above. Conditions: protein: recombinant; tags: His6-TEV, cleaved; chain copies: 4.
In the case of B2, the binding signal was determined as 0.5 %Rmax.
Still for that read-out and setting: as for B10, the figure is 1.2 %Rmax.

Another test addresses T6, SmpO49-F7K. The description is as above. The settings on record: protein: recombinant; tags: His6-TEV, cleaved; chain copies: 4.
With B2, the binding signal was 26.1 %Rmax.
As to B3, the binding signal came out at 3.5 %Rmax.

Another test has as its target T2, SmpO45. In words: SPR (ReDCaT); 300 mM NaCl; 10 mM HEPES, 3 mM EDTA, 0.05% Tween 20, NaCl 150 mM (SmpO49 screens), 300 mM (SmpO45, SmpO408, SmpOUNa screens) or 250 mM (Table S4); pH and temperature not stated; protein 1 uM; high values mean tight binding. Conditions: protein: recombinant; tags: His6-TEV, cleaved; chain copies: 4. The method, boiled down:
(§1)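 The running buffer was 10 mM HEPES, 300 mM NaCl, 3 mM EDTA, 0.05% Tween 20, and protein at 1 μM was injected at 30 μl/min for 60 s contact and 60 s dissociation. The protein had been expressed in E. coli BL21(DE3)pLysS, cleaved of its tag, and purified by nickel-affinity and size-exclusion chromatography. OriT oligonucleotides were captured at 1 μM on Fc2 of a Biacore T200 SA chip by reusable DNA capture, and a linker was captured on Fc1. Values are DNA binding expressed as %Rmax.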
As for B5, the binding signal was 33.4 ± 0.753 %Rmax.
The same measure, in the same setting: as for B7, the figure is 17.8 ± 1.2 %Rmax; as for B9, 32.56 ± 0.0519 %Rmax.
For the molecule B12, the binding signal stood at 43.4 ± 1.14 %Rmax.
As to B13, the binding signal turned out to be 0.769 ± 0.108 %Rmax.
Same read-out and setting: as for B14, the figure is 29.4 ± 1.33 %Rmax.
Consider B15, for which the binding signal turned out to be 38.6 ± 1.09 %Rmax.
For the molecule B16, the binding signal came out at 6.42 ± 0.416 %Rmax.
Same read-out and setting: as for B18, the figure is 7.81 ± 0.57 %Rmax.

The target in another test is T3, SmpOUNa. The test is described as above. Conditions: protein: recombinant; tags: His6-TEV, cleaved; chain copies: 4. Summed up:
as §1
As to B6, the binding signal worked out at 5.46 ± 0.605 %Rmax.
